# SMN2 splice enh – SMN2 splice variant enhancement; HEK293 SMN2-luciferase splicing reporter, luminescence, 30-36 h; actives 2.8% (n = 210,000); Potency, µM (titrated, usually from 46.1 µM), inactives show at the highest dose activity change, positive = activation, hits mostly activators; AID 1458; also: % of control where 0% means no effect; nearly all actives have a fitted effect of over 55% in size
#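 HEK293 cells carry an SMN2 […]–luciferase reporter in which exon 7 inclusion puts luciferase in frame. Cells were plated 10-12 h before compound addition, then incubated 30-36 h at 37C. ONE-Glo luminescence was read; sodium butyrate at 4.5 mM final served as control.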
# ELG1 genotox – genotoxicity induction in ELG1-luciferase HEK293T cells; AID 504466; actives 1.3% (n = 330,000); HEK293T ELG1-luciferase reporter, luminescence, 16 h; Potency, µM (series often up to 46 µM), without a hit: at the top dose activity change, positive = activation, actives largely listed as activators; also: % of control where 0% means no effect; nearly all actives have a fitted effect of over 60% in size
#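 Screening used a luciferase reporter fused to human ELG1 in HEK293T cells. Luminescence was read on a CCD plate imager after 16 hr exposure and 30 min ONE-Glo incubation.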
# NPC1 prom act – activates the NPC1 promoter. Potency, µM (doses to about 9.22 µM), for inactives: at the highest dose activation, most hits filed as activators. actives 2.4% (n = 320,000). Huh7 NPC1 promoter luciferase reporter, 24 h; also: % of control where 0% means no effect; nearly all actives have a fitted effect of over 60% in size
#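 Stable NPC1-promoter luciferase Huh7 line; cpd (DMSO) 24 h, 37 °C, 5% CO2; Amplite luciferase reagent 10 min RT; luminescence readout. qHTS format.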
# Rab9 promoter act – activates the Rab9 promoter; Huh7 Rab9 promoter-luciferase reporter, luminescence, 24 h; Potency, µM (titrated, usually from 9.22 µM), for the others: top-dose activation, negative = inhibition, most hits filed as activators; actives 2.8% (n = 320,000); also: % of control where 0% means no effect; nearly all actives have a fitted effect of over 60% in size
#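 Luciferase signal after 10 min detection reagent at ambient indicates Rab9 promoter upregulation; stably transfected Huh7 cells were treated 24 h with compound in DMSO at 37 °C, 5% CO2.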
# FLuc modulator – inhibits or activates purified firefly luciferase, miR-21 counter-screen | purified FLuc, Km substrates, luminescence inhibition | Potency, µM (doses to about 57.5 µM), inactives show at the highest dose activity change, negative = inhibition, actives largely listed as inhibitors | actives 6.9% (n = 360,000) | AID 588342;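 also: plate controls were vehicle for no effect and reference inhibitor for full effect; nearly all actives have a fitted effect of over 55% in size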
# Target sequence (P08659 whole entry, looked up): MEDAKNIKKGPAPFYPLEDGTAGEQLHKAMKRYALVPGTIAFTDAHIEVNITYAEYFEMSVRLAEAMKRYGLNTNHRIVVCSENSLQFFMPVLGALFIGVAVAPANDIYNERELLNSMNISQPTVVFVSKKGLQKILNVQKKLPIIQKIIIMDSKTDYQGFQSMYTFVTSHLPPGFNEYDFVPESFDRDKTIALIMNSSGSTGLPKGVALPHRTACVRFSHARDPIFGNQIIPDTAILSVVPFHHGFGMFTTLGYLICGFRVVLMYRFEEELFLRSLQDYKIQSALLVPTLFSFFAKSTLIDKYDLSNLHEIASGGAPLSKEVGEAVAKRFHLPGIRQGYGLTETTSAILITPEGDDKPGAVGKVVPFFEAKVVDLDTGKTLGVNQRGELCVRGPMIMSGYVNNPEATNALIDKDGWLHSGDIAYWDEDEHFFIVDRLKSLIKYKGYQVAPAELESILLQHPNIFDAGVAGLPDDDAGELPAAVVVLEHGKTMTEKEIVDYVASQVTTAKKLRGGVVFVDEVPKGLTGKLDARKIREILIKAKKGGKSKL
#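 Purified P. pyralis luciferase (10nM final) with 10uM D-luciferin and 10uM ATP (Km levels) in 50mM Tris acetate pH 7.5, 10mM Mg acetate, 0.01% Tween-20, 0.05% BSA; qHTS 6-point titration, ~60 µM downward; luminescence read.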
# Active calls of the source: *; u = inconclusive; x = no result given; [ ] = another dose, or the depositor's remark. Shown are actives, neighbours in structure and some others; about 7.4% of the full set was active somewhere. Calls follow the shape of the dose curve; as a rule, active = well fitted curve in the direction sought with a large enough effect; inconclusive = small, poorly fitted or top-dose-only effect, or another doubt; inactive = no such curve, though single readings can be large; an effect the other way counts as inactive or inconclusive. Potency is read from the fitted curve at half-maximal effect.
SMILES,SMN2 splice enh,ELG1 genotox,NPC1 prom act,Rab9 promoter act,FLuc modulator
COc1cccc(-c2nc(-c3ccc(-c4ccccc4)nc3OC)no2)c1,1.2%,x,x,x,2.39µM*
COc1c(C=O)c(=O)[nH]c2c(OC)cccc12,10.8%,x,x,x,x
CN(C(=O)Cn1c(=O)n(Cc2ccc(C(=O)NCc3ccc4c(c3)OCO4)cc2)c(=O)c2ccccc21)c1ccccc1,15.3%,x,x,x,-3.9%
NC(=O)c1ccc(NC(=O)c2ccc3c(c2)OCO3)cc1,12.6µM*,18.4µM*,1.26µM*,1.58µM*,4.78µM*
Cc1ccc(/C=N/Nc2nc3ccccc3[nH]2)s1,10µM*,u,2.82µM*,2.24µM*,5.36µM*
Cc1ccc(C(=O)N(C)c2nnc(-c3ccncc3)s2)cc1,29.8%,13.2%,u,u,16.9µM*
O=C(N/N=C/c1ccccn1)c1ccc(Cl)cc1,x,18.3µM*,u,3.16µM*,8.49µM*
COc1cccc2cc(C(=O)Nc3ccc(F)c(F)c3)c(=O)oc12,2.1%,x,x,x,0.4%
Fc1ccc(N2CCN(c3nc4ccccc4c4nc(-c5cccnc5)nn34)CC2)cc1,11.9%,x,x,x,-1.6%
Cc1nn(-c2ccccc2)c(C)c1/C=N/NC(=O)c1cc(-c2ccccc2)n[nH]1,3.9%,-15.5%,-7.0%,-18.4%,u
Cc1cccc(OCCCn2c(CO)nc3ccccc32)c1,x,4.8%,20.5%,u,13.5µM*
CCC(=O)O[C@H]1C(O[C@@H]2C(C)[C@H](O[C@H]3C[C@@](C)(OC)C(O)C(C)O3)C(C)C(=O)OC(CC)[C@@](C)(O)C(O)[C@H](C)C(=O)C(C)C[C@]2(C)O)OC(C)CC1N(C)C (stereo not given in full),-13.1%,x,x,x,x
O=C(Cc1n[nH]c(=O)c2ccccc12)OCC(=O)c1ccc(F)cc1,x,0.1%,-2.3%,0.8%,3.7%
COc1ccc(NC(=O)CCc2nnc3n(CC(C)C)c(=O)c4ccccc4n23)cc1,-2.6%,x,x,x,-1.1%
Cc1ccc(NC(=O)CC2Sc3ccccc3NC2=O)c(Br)c1 (stereo not given),-1.8%,x,x,x,-4.7%
O=C(NC1CCCC1)c1ccc2nc(-c3ccco3)c(-c3ccco3)nc2c1,x,-4.4%,0.3%,6.6%,13.5µM*
O=C(Cn1c(SCCOc2ccccc2)nc2ccccc21)N1CCOCC1,x,x,x,x,0.8%
O=C(Nc1nnc(-c2ccc(Br)cc2)o1)c1cccc(N2C(=O)CCC2=O)c1,x,1.7%,1.0%,-0.4%,12µM*
CC(C)C(NC(=O)C(Cc1ccc(O)cc1)NC(=O)C(NC(=O)C(F)(F)F)C(C)C)C(=O)O (stereo not given),2.6%,x,x,x,x
CN(C)c1cccc(-c2csc(N3CCC(C(N)=O)CC3)n2)c1,x,9.3%,x,x,x
COc1ccc2oc(C(=O)Nc3nnc(C)s3)c(C)c2c1,x,3.26µM*,u,0.708µM*,0.601µM*
O=C(c1ccncc1)N1CCC2(CCN(Cc3nccs3)CC2)CC1,-7.8%,x,x,x,x
COC(=O)c1c(-c2ccccc2OC)sc2ccccc12,x,-0.8%,0.0%,-3.6%,-10.2%
O=C(O)c1ccc(N2CCCCC2)cc1O,x,5.9%,16.4%,1.1%,15.1µM*
CCOC(=O)Cc1csc(NC(=S)NC(=O)c2ccc(Cl)cc2)n1,-0.9%,0.0%,-6.7%,-10.0%,12µM*
SMILES,SMN2 splice enh,ELG1 genotox,NPC1 prom act,Rab9 promoter act,FLuc modulator
O=c1[nH]c(SCc2cccc([N+](=O)[O-])c2)nc2nc[nH]c12,-0.4%[9.22 µM],x,x,x,x
O=C(Nc1nc2c(s1)CCCC2)c1ccc(Br)o1,11.2µM*,11.6µM*,2.24µM*,1.26µM*,1.51µM*
COc1ccc2c(C)c(CCC(=O)NCc3ccc(Cl)cc3)c(=O)oc2c1C,7.5%,x,x,x,-3.9%
O=C1C2C3C=CC(C4CC34)C2C(=O)N1c1ccc2c(c1)OCO2 (stereo not given),-20.4%,0.2%,6.8%,4.8%,21.3µM*
COc1ccc(C(c2sc3ncnn3c2O)N2CC(C)OC(C)C2)cc1OC (stereo not given),24.1%,14.7%,-1.7%,-1.6%,19µM*
NC(=O)C1CCN(C(=O)c2ccc(-c3ccccc3Cl)o2)CC1,x,u,u,2.51µM*,9.53µM*
O=C(CSc1nc2ccccc2c(=O)[nH]1)Nc1ccc(C(=O)O)cc1,10.3%,0.5%,-8.8%,-2.0%,u
C=CCn1c(C)cc(C(=O)COC(=O)C2CC(=O)N(Cc3ccccc3)C2)c1C (stereo not given),12.0%,2.8%,2.5%,-7.4%,23.9µM*
O=C(Nc1ccc(F)cc1)c1cccc(C(=O)Nc2ccc(F)cc2)c1,x,10.0%,4.3%,6.6%,-1.1%
O=C(CSc1nccc(=O)[nH]1)Nc1ccc2c(c1)OCCO2,x,14.6µM*,2.24µM*,2.24µM*,10.7µM*
CCn1c(C)c(C2N3CC4(C)CN2CC(C)(C3)C4=O)c2ccccc21 (stereo not given),0.3%,x,x,x,-2.5%
O=C(CSC1=NCCS1)Nc1ccc2ccccc2c1,x,2.6%,17.5%,18.3%,16.9µM*
Cc1ccc(C(O)C2=CCCC2=O)cc1 (stereo not given),-1.6%,x,x,x,x
C[C@@H]1O[C@@H](O)[C@@H](O)[C@H](O)[C@H]1O,-8.3%[9.22 µM],x,x,x,x
COC(=O)c1cccc(NC(=O)c2nsc3ccccc23)c1,u,x,x,x,0.953µM*
Cc1ccc(N2C(=O)c3n[nH]c(C)c3C2c2ccc(Cl)cc2)cc1 (stereo not given),u,x,x,x,9.53µM*
O=C(OCc1nc2ccccc2s1)c1ccc(Br)o1,19.0%,14.0%,-4.7%,-0.1%,u
CCOC(=O)Cc1csc(NC(=O)c2ccc(C)o2)n1,-6.5%,u,2.7%,10.7%,-13.1%
Cc1ccc(CN2CCCn3nc(C(=O)NCc4ccc(N(C)C)cc4)cc3C2=O)cc1,x,x,x,x,-1.1%

# High-throughput results: PubChem BioAssay, National Center for Advancing Translational Sciences (NCATS)
